hNpr1 antagonist: human Npr1 receptor antagonism; P16066; HEK293 hNpr1 GloSensor cGMP, ANP-stimulated luminescence; Potency, µM (highest dose often 46.3 µM), without a hit: at the top dose activity change, negative = inhibition, hits mostly inhibitors; 76,000 tested, 1.6% active; AID 1347048; calls by dose curve; note: nearly all actives have a fitted effect of over 60% in size
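HEK293 cells stably expressing human Npr1 and cGMP GloSensor pGS-40F, loaded 2 h with 2% GloSensor reagent, given compound 30 min at room temperature. Luminescence read before and 20 min after 0.1 nM hNppA.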
HEK293 tox: HEK 293 cell cytotoxicity; 94,000 tested, 6.6% active; AID 1345083; Potency, µM (series often up to 115 µM), for the others: at the top dose activity change, negative = cytotoxicity, most hits filed as inhibitors; HEK 293 viability, ATP luminescence (CellTiter-Glo), 48-72 h; note: nearly all actives have a fitted effect of over 60% in size
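250 HEK 293 cells/well; compound by pintool; incubated 48 or 72 hr at 37 degree Celsius; CellTiter-Glo added, 10 min RT, luminescence imaged.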
Luciferase inh: Photinus pyralis luciferase inhibition; 76,000 tested, 2.5% active; purified P. pyralis luciferase, luminescence, biochemical; Potency, µM (series often up to 115 µM), usual class: inhibitors; P08659; AID 1347043; note: nearly all actives have a fitted effect of over 65% in size
Target sequence (P08659 whole entry, looked up): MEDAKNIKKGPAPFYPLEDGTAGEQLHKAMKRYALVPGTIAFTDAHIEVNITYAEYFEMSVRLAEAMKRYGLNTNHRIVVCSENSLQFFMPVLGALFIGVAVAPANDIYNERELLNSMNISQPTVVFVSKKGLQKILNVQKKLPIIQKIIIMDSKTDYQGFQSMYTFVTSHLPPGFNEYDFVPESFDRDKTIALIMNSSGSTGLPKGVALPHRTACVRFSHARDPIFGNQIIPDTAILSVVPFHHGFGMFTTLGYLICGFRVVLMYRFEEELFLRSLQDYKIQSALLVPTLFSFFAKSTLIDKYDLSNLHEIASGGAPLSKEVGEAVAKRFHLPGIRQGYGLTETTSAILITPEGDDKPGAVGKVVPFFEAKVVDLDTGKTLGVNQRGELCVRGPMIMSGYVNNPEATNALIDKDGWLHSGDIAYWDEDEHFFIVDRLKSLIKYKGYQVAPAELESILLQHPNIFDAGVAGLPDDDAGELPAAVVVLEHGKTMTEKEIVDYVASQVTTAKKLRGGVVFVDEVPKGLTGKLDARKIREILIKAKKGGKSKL
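Purified P. pyralis luciferase (10nM final) in 50mM Tris acetate pH 7.5, 10mM Mg acetate, 0.01% Tween-20, 0.05% BSA with 10uM D-luciferin and 10uM ATP. Compounds titrated qHTS. Luminescence imaged on CCD.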
GPT2 inhibitor: GPT2 alanine aminotransferase inhibition. Recombinant GPT2, coupled pyruvate oxidase/HRP Amplex Red fluorescence. 100,000 tested, 0.25% active. Q8TD30. Potency, µM (titrated, usually from 57.7 µM), for the others: top-dose activity change, negative = inhibition, usual class: inhibitors; note: nearly all actives have a fitted effect of over 60% in size
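GPT2 10ng/uL, a-KG 250uM, L-Ala 2mM, HEPES pH7.5 + 0.0001% Tween; 30 min RT. Then Amplex mix (PO/HRP/ThPP), 30 min RT dark, fluorescence. AOA 50uM used as positive control.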
3T3 cytotox: NIH 3T3 cell cytotoxicity | NIH 3T3 viability, CellTiter-Glo ATP luminescence, 48-72 h | Potency, µM (series often up to 96.7 µM), for the others: at the top dose activity change, negative = cytotoxicity, actives largely listed as inhibitors | 94,000 tested, 4.3% active; note: nearly all actives have a fitted effect of over 55% in size
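Viability of NIH 3T3 cells after 48 or 72 hr compound treatment at 37 °C was assessed by CellTiter-Glo, with luminescence imaged following a 10 min room-temperature step.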
* marks the source's active call; other numbers are inactive results; i = inactive; ? = inconclusive; . = no result given; ! = not active in a repeat; [ ] = dose if it differs, or a comment. A selection: hits, their analogues and other compounds. The true share with any hit is near 10%. Unless noted, calls come from the whole dose curve; as a rule, active = well fitted curve in the direction sought with a large enough effect; inconclusive = small, poorly fitted or top-dose-only effect, or another doubt; inactive = no such curve, though single readings can be large; an effect the other way counts as inactive or inconclusive. % is set by controls: 0 for no effect and ±100 for the full control effect; potency is the fitted concentration of half-maximal effect.

SMILES	hNpr1 antagonist	HEK293 tox	Luciferase inh	GPT2 inhibitor	3T3 cytotox
O[C@@H]1C[C@@H](c2nc(-c3ccccc3)no2)N(Cc2cc3ccccc3o2)C1	2%[70.6 µM]	?	40µM*	-6%[88.5 µM]	?
CC(C)NC(=O)N[C@H]1CCN2C(=O)c3cc(/C=C/c4ccccc4)ccc3NC(=O)[C@H]12	5%[70.6 µM]	2%[172 µM]	4µM*	1%[88.5 µM]	i
CN1CCC2(C1)CN(CC1CC1)c1ccc(C(=O)NC3CCCCC3)cc12 (centres undefined)	0%[70.6 µM]	89µM*	i	1%[88.5 µM]	79µM*
Cc1c(CN2CCC(O)(c3ccccc3)[C@H](N3CCCC3)C2)cnn1C (some centres undefined)	2%	?	i	i	?
O=C(c1ccccc1)N1CCCC2(CN[S+](=O)([O-])c3cnccc3N2)C1 (centres undefined)	.	-5%	.	.	-11%
CNC(=O)CCn1ncc2cc(OCc3ccccc3-c3ccsc3)ccc21	0%[70.6 µM]	89µM*	50µM*	5%[88.5 µM]	?
O=C1NC(=NC2CCCCC2)C2(CCCN(CC3CCCCC3)C2)N1c1cc(F)cc(F)c1 (centres undefined)	.	?	.	-8%	28µM*
Cn1ncc2c(C(=O)N3CCN(Cc4ccccc4)CC3)cc(-c3ccc(Cl)cc3)nc21	.	40µM*	.	4%	?
Cc1ccc(-c2cn3cc(C(=O)NCC(F)(F)F)nc3s2)cc1	.	?	.	-8%	?
Cc1ccc(-c2cnc3n[nH]c(-c4ccccc4)c3n2)cc1	-14%[70.6 µM]	32µM*	i	1%[88.5 µM]	?
CC(C)CN1C(=O)CO[C@H](c2ccc(NC(=O)C3CCCC3)cc2)[C@H]1CO	?	?	i	-4%[88.5 µM]	?
CCC(C)NC(=O)C1CCCN1c1nccc(Nc2ccccc2F)n1 (centres undefined)	.	?	.	i	-29%
CCC1Oc2ccc(NC(=O)COc3ccccc3)cc2CN(Cc2ccc(F)cc2)C1=O (centres undefined)	-17%	?	i	0%	?
O=C(CC1CCCN(c2cnn(CC3CC3)c(=O)c2)C1)N1CCN(c2ccccn2)CC1 (centres undefined)	-28%	?	i	i	?
Cc1noc(C)c1-c1cc2c(cc(-c3ccccc3)n2C)c(-c2ccnn2C)n1	-19%[70.6 µM]	35µM*	i	-6%[88.5 µM]	?
O=C(NCC(F)(F)F)C1CCCN1C(=O)c1cccc(-c2cccnc2)c1 (centres undefined)	.	1%	.	.	-11%
CCCN1CCC2(Cc3ccccc3CN(C(=O)C(C)C)C2)C1 (centres undefined)	.	?	.	-6%	-7%
CN(C)c1cc(=O)c2ccnc(Nc3cccnc3)c2o1	2%[70.6 µM]	i	i	-8%[88.5 µM]	79µM*
O=C(c1nccc2ccccc12)N1CCC(n2cc(-c3nc(-c4ccccc4)no3)nn2)C1 (centres undefined)	?	28µM*	45µM*	i	?
COc1ccc(-c2cc(C(=O)NCc3c(C)cc(C)[nH]c3=O)c3c(c2)N(C(C)C)CCO3)cc1	-5%	28µM*	i	-13%	?
COc1ccc(CN2CCCC23Cc2ccccc2CNC3=O)cc1 (centres undefined)	.	-11%	.	i	-1%
COc1ccc(CN2Cc3cc(NC(=O)Cc4ccccc4)ccc3OC(C)C2=O)cc1 (centres undefined)	-17%	?	i	1%	?
CC(C)(C)OC(=O)N1CC(Nc2ccc(Oc3ccccc3)cc2)C1	.	89µM*	.	i	?
O=C(C1CC1)N1CCC2(CC1)CC(N(Cc1ccc(F)cc1)C1CC1)CCO2 (centres undefined)	15%	?	i	i	-27%
COc1ccc(C(=O)N2CCC(Oc3ccc(-c4noc(C(C)C)n4)cc3)C2)cc1 (centres undefined)	?	40µM*	i	-11%	?
SMILES	hNpr1 antagonist	HEK293 tox	Luciferase inh	GPT2 inhibitor	3T3 cytotox
COC1=C(C(=O)OCc2ccccc2)N(c2c(C)cccc2C)[S+](=O)([O-])c2ccccc21	.	?	.	.	-30%
Cc1ccc(NC(=O)C2CN(c3ccnc4ccnn34)C2)cc1	.	?	.	-9%[88.5 µM]	?
O=C(Cc1ccccn1)N1CCCC(C(=O)N2CCC(N3Cc4cccn4C3=O)CC2)C1 (centres undefined)	.	3%	.	4%	-12%
C#CCNC(=O)c1nc(-c2cccnc2)c2cnccn12	13%[70.6 µM]	?	i	i	-22%[138 µM]
O=C(NCCc1ccccn1)c1ccc(OC2CCNCC2)nc1	?	?	7.9µM*	i	?
CCC(=O)N(C1CCOCC1)C1CCN(Cc2cccc(Cl)c2)CC1	0%	-22%	i	0%	-14%
CCc1noc(-c2ccn3c(CNC(=O)Cc4ccccc4Cl)nnc3c2)n1	3%	-14%	i	i	-4%
COc1cccc(C(=O)N(C)Cc2cccc(C(F)(F)F)c2)c1	0%[70.6 µM]	89µM*	i	-15%[88.5 µM]	?
COCc1cc(C[C@@H]2CC[C@H](O)[C@@H](CNC3CCCCC3)O2)no1	0%[70.6 µM]	0%[172 µM]	i	3%[88.5 µM]	i
COc1ccc(Nc2ccnc(N3CCCC(C(=O)NCC(F)F)C3)n2)cc1 (centres undefined)	.	?	.	-8%	?
COCCCNc1ccc2nnc(-c3ccc(C)cn3)n2n1	-6%[70.6 µM]	-8%[172 µM]	i	1%[88.5 µM]	89µM*
CN(C)C(=O)Cc1c[nH]c2ncc(-c3cccnc3)cc12	-1%[70.6 µM]	-29%[230 µM]	i	-8%[88.5 µM]	25µM*
Cc1noc2c(-c3cccnc3NCCN(C)C)cc(-c3ccccc3)nc12	1%[70.6 µM]	89µM*	i	-2%[88.5 µM]	45µM*
O=c1n(-c2ccc(C(F)(F)F)cc2)nc2n1CCN(Cc1ccc(C(F)(F)F)cc1)C2	?	35µM*!	i	?	?
CC(C)(C)CNc1cc(Cl)nc2ccnn12	13%[70.6 µM]	?	i	i	-11%[138 µM]
COc1cccc(-c2cn3cc(C(=O)N4CCN(C(C)=O)CC4)nc3s2)c1	.	?	.	i	?
N#CC1(c2ccc(-c3cccc(CN4CCOCC4)c3)cc2)CCCC1	-8%	?	35µM*	i	?
Cc1ccc(CNC(=O)C2CCCN(C3CCN(C(=O)C4CC4)CC3)C2)cc1F (centres undefined)	6%	-3%	i	-1%	i
Cc1cc(=O)n(CC(=O)NCc2ccccc2Br)c(N2CCc3ccccc3C2)n1	-6%	40µM*	i	i	?
Cc1ccc2nc(CO[C@H]3CN(c4ccc(C#N)cn4)C[C@H]3F)[nH]c2c1	-2%[70.6 µM]	3%[172 µM]	i	i	-26%[174 µM]
COCC1CN(C)CC12CCN(C(=O)c1cc3ccccc3[nH]1)CC2 (centres undefined)	-18%	89µM*	?	4%	-18%
Cc1nc(-c2ccc(F)cc2)n(Cc2ccc(F)c(F)c2)c(=O)c1CCO	-23%	?	i	i	?
Cc1nc(-c2ccc(Cl)cc2)n(Cc2ccc(F)cc2F)c(=O)c1CCO	1%	35µM*	i	4%	?

Source: PubChem BioAssay
